For five compounds, composite z-score and z-score results are on record in PubChem BioAssay.

Calls of active or inactive are those of the source. Unless noted, how the calls were made is not given here.

The nature of experiment [1]: compounds binding Alexa647 anti-His antibody – biochemical, small-molecule microarray, 635 nm fluorescence, artefact control for SMM control protein annotation, primary screen (AID 1128).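 Further: score merges feature fluorescence with signal-to-noise for each printed compound spot.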 Conditions: higher = more signal.
Experiment [2] relates to Human papillomavirus type 1a E7 protein (residues 1-88). The experiment in a line: HPV1a E7 small-molecule binders, primary screen, biochemical, small-molecule microarray, residues 1-88, 635 nm (AID 1129). Conditions: small-molecule microarray binding, fluorescence 635 nm; higher = more signal.
For experiment [3], the target named is Focal adhesion kinase 1 (Homo sapiens) (UniProt Q05397). Kind of experiment: PTK2 protein binding on printed compound slides – biochemical, small-molecule microarray, 635/667 nm fluorescence, BSA, DTT, primary screen (AID 1130).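 Further: composite of spot emission at 667 nm and signal to noise over triplicate slides.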 Conditions: 635 nm fluorescence, higher = more signal.
Experiment [4] relates to Fibrinogen (Alexa647-labelled). Kind of experiment: Alexa647-fibrinogen binding to printed small molecules – biochemical, small-molecule microarray, 635/667 nm fluorescence, artefact control for SMM control-protein annotation, profiling panel (AID 1131).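 Further: z-score merges 667 nm fluorescence with per-spot signal-to-noise over triplicate slides.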 The following applies: fibrinogen-A647 binding fluorescence, higher = more signal.
In experiment [5] the target is Follistatin (Homo sapiens) (UniProt P19883). Kind of experiment: FST protein binding to printed compounds – biochemical, small-molecule microarray, 635/667 nm fluorescence, primary screen (AID 1132). The following applies: 635 nm fluorescence, higher = more signal.
The target of experiment [6] is Fibroblast growth factor 2 (Homo sapiens) (UniProt P09038). Kind of experiment: basic fibroblast growth factor binding to printed compounds – biochemical, small-molecule microarray, 635/667 nm fluorescence, primary screen (AID 1133). The following applies: FGF2, fluorescence 635/667, higher = more signal.
Experiment [7] can be described thus: JC-1 mitochondrial potential readout, lung cancer cells – cell-based, A549, JC-1 fluorescence, basal, 24 h, 100 nL, profiling panel (AID 1138).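 Further: A549 lung adenocarcinoma cells under basal conditions with no added stimulus; test concentration not given here.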 Conditions: higher = more signal.
A further experiment concerns Lefty1. Kind of experiment: Lefty1 protein binding to printed compounds – biochemical, small-molecule microarray, 635/667 nm fluorescence, primary screen (AID 1139). The following applies: fluorescence 635/667, higher = more signal.
The subject of experiment [8] is wheat germ agglutinin (Triticum aestivum), Alexa647-labelled. Kind of experiment: Alexa647-WGA lectin binding to printed small molecules – biochemical, small-molecule microarray, 635/667 nm fluorescence, artefact control for SMM control-protein annotation, profiling panel (AID 1140).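 Further: score merges 667 nm feature emission with signal to noise over triplicate slides.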 The following applies: WGA-A647 binding, 635 nm fluorescence, higher = more signal.

For experiment [9], the target named is Luciferin 4-monooxygenase (Photinus pyralis) (UniProt P08659). The experiment in a line: inhibition of purified Photinus pyralis luciferase – biochemical, luminescence, purified enzyme, 2006 set, primary screen (AID 1141).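 Further: cell-free assay with purified firefly luciferase at 100 ng per well in PBS; test concentration not given here.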 The following applies: purified firefly luciferase, SteadyGlo luminescence, 30 min; higher = more signal, called active from +8 up or from −8 down.

Experiment [10] deals with Wnt5a (protein binding on small-molecule microarray). The experiment in a line: small molecules binding Wnt5a protein – biophysical, small-molecule microarray, 635/667 nm fluorescence, primary screen (AID 1142).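 Further: fluorescence read at 667 nm with signal to noise per printed feature.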 The following applies: 635 nm fluorescence, higher = more signal.
Experiment [11] is described as follows: ATP-based viability of Huh7 replicon cells – cell-based, CellTiter-Glo luminescence, basal, 48 h, cytotoxicity control for HCV replication inhibitor project, primary screen (AID 1143).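 Further: Huh7 hepatoma cells carrying a hepatitis C replication reporter with no stimulus; test concentration not given here.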 The following applies: higher = more signal, called active from +8 up or from −8 down. A general note: Replicon systems follow genome replication, usually without infectious particles.

Experiment [12] in a line: Pseudomonas biofilm growth suppression – PAO1 strain, BacTiter-Glo luminescence, LB-PBS, primary screen (AID 1144). The following applies: P. aeruginosa PAO1 biofilm, 12 h, higher = more signal.
The nature of experiment [13]: basal CRE-LacZ reporter activity in PC12 – cell-based, unstimulated, primary screen (AID 1145). The following applies: no forskolin, luminescence, 4.5 h, higher = more signal, called active from +8 up or from −8 down.
Experiment [14] in a line: forskolin-driven CRE-LacZ activity in PC12 – cell-based, CRE-LacZ reporter, forskolin-stimulated, primary screen (AID 1146).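 Further: PC12 cells with 6xCRE LacZ reporter stimulated by forskolin 10 µM; beta-galactosidase reporter signal reflecting CREB driven transcription.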 Conditions: luminescence, 4.5 h, higher = more signal, called active from +8 up or from −8 down.
Experiment [15] concerns the target Streptavidin (Streptomyces avidinii) (UniProt P22629). Kind of experiment: compounds binding control protein streptavidin – biophysical, small-molecule microarray, 635/667 nm fluorescence, artefact control for SMM compound annotation, primary screen (AID 1147).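 Further: signal reflects streptavidin binding to arrayed compounds as a control protein.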 Conditions: higher = more signal.
The nature of experiment [16]: probe aInhba binding on compound microarray – biochemical, small-molecule microarray, 635/667 nm fluorescence, primary screen (AID 1148).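 Further: score merges 667nm spot fluorescence with signal-to-noise for antibody binding to printed compounds.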 The following applies: higher = more signal.
Experiment [17] concerns the target Torsin-1A (Homo sapiens) (UniProt O14656). The experiment in a line: TOR1A wild-type binding on microarray – cell lysate, small-molecule microarray, lysate, 635/667 nm, primary screen (AID 1149). Conditions: COS7 hTOR1A-WT lysate, 635 nm fluorescence, higher = more signal.
For experiment [18] the target is unchanged. Kind of experiment: torsin A mutant lysate binding on microarrays – cell lysate, small-molecule microarray, COS7 lysate, 635/667 nm fluorescence, primary screen (AID 1150).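 Further: score pools 667 nm emission and signal to noise measuring lysate protein binding.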 The following applies: COS7 hTOR1A mutant lysate, 635 nm fluorescence, higher = more signal.
Experiment [19] deals with Sonic hedgehog protein (Shh). Kind of experiment: Sonic hedgehog microarray binding compounds – biochemical, small-molecule microarray, 635/667 nm fluorescence, primary screen (AID 1151).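 Further: Shh protein binding to compounds spotted on small-molecule microarray slides; score combines spot fluorescence intensity with signal-to-noise across triplicate slides.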 Conditions: 635 nm fluorescence, higher = more signal.

Focal adhesion kinase 1 (Homo sapiens), sequence (Q05397 whole entry, looked up): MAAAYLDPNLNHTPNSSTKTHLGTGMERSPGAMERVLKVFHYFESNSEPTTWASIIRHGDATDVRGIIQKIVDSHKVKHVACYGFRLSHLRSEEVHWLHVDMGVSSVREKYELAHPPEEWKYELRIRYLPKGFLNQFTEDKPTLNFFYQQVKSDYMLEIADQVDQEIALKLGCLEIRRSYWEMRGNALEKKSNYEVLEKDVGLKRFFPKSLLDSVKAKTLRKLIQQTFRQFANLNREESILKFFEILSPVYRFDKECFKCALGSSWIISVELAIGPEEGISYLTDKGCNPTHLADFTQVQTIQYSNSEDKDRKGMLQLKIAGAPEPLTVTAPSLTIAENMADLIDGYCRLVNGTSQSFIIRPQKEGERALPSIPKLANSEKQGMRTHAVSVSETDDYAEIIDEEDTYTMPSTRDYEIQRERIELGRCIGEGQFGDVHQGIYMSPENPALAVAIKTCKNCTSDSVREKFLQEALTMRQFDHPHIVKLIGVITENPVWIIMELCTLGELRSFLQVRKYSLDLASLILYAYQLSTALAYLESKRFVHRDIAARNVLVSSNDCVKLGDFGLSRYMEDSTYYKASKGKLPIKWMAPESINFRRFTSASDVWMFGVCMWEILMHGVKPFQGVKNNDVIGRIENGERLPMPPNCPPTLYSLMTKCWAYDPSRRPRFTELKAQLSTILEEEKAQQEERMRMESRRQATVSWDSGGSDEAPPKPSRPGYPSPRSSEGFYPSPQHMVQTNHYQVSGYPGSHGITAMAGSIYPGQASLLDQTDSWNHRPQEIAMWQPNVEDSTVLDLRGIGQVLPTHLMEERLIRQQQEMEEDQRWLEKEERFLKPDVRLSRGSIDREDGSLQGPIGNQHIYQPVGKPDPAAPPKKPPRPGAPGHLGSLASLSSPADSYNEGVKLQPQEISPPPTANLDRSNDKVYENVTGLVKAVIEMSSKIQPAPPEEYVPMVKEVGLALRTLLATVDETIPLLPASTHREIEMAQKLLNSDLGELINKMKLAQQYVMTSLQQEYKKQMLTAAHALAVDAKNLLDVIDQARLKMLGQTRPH
Torsin-1A (Homo sapiens), sequence (O14656 whole entry, looked up): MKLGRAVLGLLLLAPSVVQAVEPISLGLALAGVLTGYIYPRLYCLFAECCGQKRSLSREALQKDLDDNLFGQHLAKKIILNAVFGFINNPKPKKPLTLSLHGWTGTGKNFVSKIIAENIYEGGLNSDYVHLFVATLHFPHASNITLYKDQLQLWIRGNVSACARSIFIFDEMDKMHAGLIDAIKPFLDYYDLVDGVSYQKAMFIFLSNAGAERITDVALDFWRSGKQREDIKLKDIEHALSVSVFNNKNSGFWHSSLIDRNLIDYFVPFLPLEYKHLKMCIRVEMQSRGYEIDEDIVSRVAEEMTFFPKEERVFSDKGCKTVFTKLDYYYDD
Streptavidin (Streptomyces avidinii), sequence (P22629 whole entry, looked up): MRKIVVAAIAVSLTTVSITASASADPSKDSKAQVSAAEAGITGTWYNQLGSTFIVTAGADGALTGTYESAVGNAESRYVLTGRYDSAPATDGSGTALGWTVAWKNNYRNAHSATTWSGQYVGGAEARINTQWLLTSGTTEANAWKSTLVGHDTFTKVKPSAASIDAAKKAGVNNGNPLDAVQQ
Luciferin 4-monooxygenase (Photinus pyralis), sequence (P08659 whole entry, looked up): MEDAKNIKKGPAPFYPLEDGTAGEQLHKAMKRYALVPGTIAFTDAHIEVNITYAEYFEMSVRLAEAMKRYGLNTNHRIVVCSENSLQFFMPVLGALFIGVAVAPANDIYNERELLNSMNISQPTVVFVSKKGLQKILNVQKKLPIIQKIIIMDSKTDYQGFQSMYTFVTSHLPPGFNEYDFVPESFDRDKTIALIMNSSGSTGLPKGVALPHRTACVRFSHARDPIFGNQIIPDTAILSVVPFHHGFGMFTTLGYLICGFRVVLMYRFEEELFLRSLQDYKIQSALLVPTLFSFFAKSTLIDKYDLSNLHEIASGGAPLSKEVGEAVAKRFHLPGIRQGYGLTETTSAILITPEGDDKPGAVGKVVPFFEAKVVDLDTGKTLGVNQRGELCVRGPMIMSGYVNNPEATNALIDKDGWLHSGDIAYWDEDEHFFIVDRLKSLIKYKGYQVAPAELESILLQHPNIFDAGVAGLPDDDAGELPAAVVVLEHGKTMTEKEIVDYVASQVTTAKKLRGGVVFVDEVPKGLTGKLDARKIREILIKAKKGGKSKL
Fibroblast growth factor 2 (Homo sapiens), sequence (P09038 whole entry, looked up): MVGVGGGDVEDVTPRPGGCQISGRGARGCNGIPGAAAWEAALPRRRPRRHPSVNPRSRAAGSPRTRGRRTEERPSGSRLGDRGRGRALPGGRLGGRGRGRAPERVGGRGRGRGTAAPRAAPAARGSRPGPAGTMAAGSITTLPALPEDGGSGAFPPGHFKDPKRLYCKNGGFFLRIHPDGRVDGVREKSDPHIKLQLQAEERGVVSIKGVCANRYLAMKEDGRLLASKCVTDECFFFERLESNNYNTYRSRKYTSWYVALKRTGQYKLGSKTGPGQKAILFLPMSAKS
Follistatin (Homo sapiens), sequence (P19883 whole entry, looked up): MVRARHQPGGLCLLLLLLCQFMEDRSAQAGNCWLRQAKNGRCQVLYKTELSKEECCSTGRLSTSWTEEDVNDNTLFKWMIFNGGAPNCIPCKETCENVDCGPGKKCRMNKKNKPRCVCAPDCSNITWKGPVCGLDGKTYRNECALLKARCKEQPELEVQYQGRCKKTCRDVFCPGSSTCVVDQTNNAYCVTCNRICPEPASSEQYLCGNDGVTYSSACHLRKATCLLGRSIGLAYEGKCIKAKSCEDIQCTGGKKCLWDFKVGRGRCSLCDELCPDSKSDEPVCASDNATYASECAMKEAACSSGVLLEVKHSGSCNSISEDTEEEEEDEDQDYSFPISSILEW

As to `C=CCN1C(=O)[C@]2(CC=C)N=C(c3ccc(OCCCO)cc3)O[C@@H]2c2ccccc21`, the composite z-score was determined as 3.19 in experiment [1]; 1.16 in experiment [2]; 0.496 in experiment [3]; 0.297 in [4]; 1.39 in experiment [5]; 1.56 in [6]. Also, the composite z-score in the experiment on Lefty1 is 0.768; in experiment [8], 1.14; in experiment [10], 0.731; in experiment [15] it was 0.842; in experiment [16] it was 0.296; in the experiment with Torsin-1A (Homo sapiens) [17], 0.265. In addition, the figures for the composite z-score (with Torsin-1A (Homo sapiens) [18]; in [19]) were 0.538 and 1.65, respectively. Further, the z-score in experiment [7] is -0.998; in experiment [9], -3.31 (inactive); in experiment [11], -4.15 (inactive); in experiment [12], 0.312 (inactive); in experiment [13], 0.796 (inactive); in experiment [14], -0.953 (inactive).

Take `C=C(CCCC)C(=O)CC[C@@H](OC(=O)c1ccccc1-c1ccccc1C(=O)O)c1cccc(OCCO)c1`: the composite z-score was -0.0724 in experiment [1]; 0.53 in [2]; 0.113 in experiment [3]; 0.834 in experiment [4]; 1.43 in experiment [5]; 1.56 in [6]. Besides, the composite z-score in the experiment on Lefty1 is 1.68; in experiment [8] it was -0.0168; in experiment [10], 0.137; in experiment [15], -0.6; in experiment [16] it was -0.231; in the experiment with Torsin-1A (Homo sapiens) [17] it was 0.604. Further, the composite z-score in the experiment with Torsin-1A (Homo sapiens) [18] is 0.561; in experiment [19] it was 1.68. Besides, the z-score in [7] is 0.317; in experiment [9], -2.33 (inactive); in experiment [11] it was -0.854 (inactive); in experiment [12], 0.194 (inactive); in experiment [13], 3.31 (inactive); in [14] it was 8.69 (active).

With `CCOC(=O)C[C@H]1[C@H](OC(=O)c2ccccc2-c2ccccc2)[C@@H](NC(=O)c2ccc3ccccc3n2)c2cc(OCCCO)ccc2N1C(=O)c1ccc2ccccc2n1`, the composite z-score in experiment [1] stood at 1.22; in experiment [2], 0.374; in [3] it was 0.281; in [4], 0.74; in [5], 0.474; in [6] it was 0.202. In addition, the composite z-score in the experiment with Lefty1 is 0.659; in experiment [8] it was 0.0363; in experiment [10], 0.191; in [15] it was 1.07; in experiment [16] it was -0.117; with Torsin-1A (Homo sapiens) [17] it was -0.137. The results for the composite z-score (with Torsin-1A (Homo sapiens) [18]; in [19]) were -0.184 and 0.389, respectively. For the same compound, the z-score was 0.481 in experiment [7]; 0.761 (inactive) in experiment [9]; -0.688 (inactive) in [11]; -1.37 (inactive) in experiment [12]; 1.22 (inactive) in [13]; 0.305 (inactive) in [14].

`C=CCOC(=O)[C@@H]1[C@H]2C(=O)O[C@H](c3ccccc3)[C@H](c3ccccc3)N2[C@H](c2ccc(OCCOC(=O)[C@H]3C[C@H]4C(=O)N[C@@H](CCCC[N+](C)(C)C)C(=O)N4[C@H]3c3ccc(O)cc3)cc2)[C@@]12C(=O)Nc1ccc(I)cc12`: the composite z-score stood at 2.62 in experiment [1]; 1.2 in experiment [2]; 0.831 in [3]; 0.542 in experiment [4]; 1.4 in experiment [5]; 1.62 in experiment [6]. Further, the composite z-score is 1.63 in the experiment with Lefty1; 0.756 in [8]; 0.568 in [10]; 0.0658 in experiment [15]; 0.0982 in experiment [16]; 0.636 in the experiment with Torsin-1A (Homo sapiens) [17]. Also, the figures for the composite z-score (with Torsin-1A (Homo sapiens) [18]; in experiment [19]) were 0.644 and 2.15, respectively. Besides, the z-score was -1.93 in [7]; 0.205 (inactive) in experiment [9]; -0.449 (inactive) in [11]; -0.0678 (inactive) in experiment [12]; 0.277 (inactive) in [13]; -0.391 (inactive) in [14].

Take `C=CCN1C(=O)[C@@]2(CCC(=O)OC(C)(C)C)N=C(c3ccc(OCCCO)cc3)O[C@H]2c2ccccc21`: the composite z-score amounted to 2.33 in [1]; 0.909 in experiment [2]; 1.54 in experiment [3]; 0.652 in experiment [4]; 1.23 in experiment [5]; 0.898 in experiment [6]. Moreover, the composite z-score with Lefty1 is 0.319; in experiment [8], 0.525; in [10], 0.228; in experiment [15], 0.57; in experiment [16], 0.0588; with Torsin-1A (Homo sapiens) [17] it was -0.0862. For the same compound, the composite z-score in the experiment with Torsin-1A (Homo sapiens) [18] was determined as 0.0147; in experiment [19], 0.832. The z-score in [7] is -0.758; in experiment [9] it was -4.58 (inactive); in experiment [11] it was -4.68 (inactive); in experiment [12], 0.324 (inactive); in [13] it was 0.573 (inactive); in experiment [14] it was -2.25 (inactive).
